An excerpt weighted towards active compounds, which were near 1.7% of everything screened.
S1P2 agonist: S1P2 receptor agonists, primary screen, cell-based | Sphingosine 1-phosphate receptor 2 (Homo sapiens), O95136 | S1P2-expressing cell line, agonist reporter read-out | activation, % at 4.5 µM | 97,000 tested, 0.46% active; in the data active = activation above about 16%
Target sequence (O95136 whole entry, looked up): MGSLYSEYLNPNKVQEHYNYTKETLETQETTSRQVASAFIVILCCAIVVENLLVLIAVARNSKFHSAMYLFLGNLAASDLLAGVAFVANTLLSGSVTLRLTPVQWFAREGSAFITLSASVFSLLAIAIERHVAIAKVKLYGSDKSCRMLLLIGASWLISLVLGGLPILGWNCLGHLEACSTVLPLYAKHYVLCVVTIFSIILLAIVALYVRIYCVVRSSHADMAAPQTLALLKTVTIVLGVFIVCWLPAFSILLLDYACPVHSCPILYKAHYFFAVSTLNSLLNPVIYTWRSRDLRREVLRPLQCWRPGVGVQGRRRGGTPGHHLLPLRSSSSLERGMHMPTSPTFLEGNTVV
MRP reversal: reversal of MRP1-mediated doxorubicin resistance, primary screen, H69AR cells, doxorubicin co-treatment; AID 602, 2007; differential viability (reversal), % at 10 µM; 85,000 tested, 0.04% active; H69AR cells + 2 uM doxorubicin, CellTiter-Glo, 72 h;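 active = viability drop by adding the cancer drug above about 55%, with treated viability meeting a 40% cutoff, limit read from the data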;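 note: larger differential means the compound sensitizes cells more to doxorubicin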
S1P2 antag: human S1P2 receptor antagonists, primary screen, cell-based; AID 736, 2007; 97,000 tested, 0.21% active; inhibition, % at 5 µM; cell-based S1P2 antagonist assay, inhibition at 5 uM; Sphingosine 1-phosphate receptor 2 (Homo sapiens), O95136; in the data active = inhibition above about 45%;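 note: CRE beta-lactamase reporter cells expressing human S1P2 stimulated with S1P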
GALR2 blocker: GALR2 antagonists in receptor-expressing cells, primary screen; Galanin receptor type 2 (Homo sapiens), O43603; antagonist mode; inhibition, % at 4 µM; 140,000 tested, 0.39% active; AID 828, 2007; in the data active = inhibition above about 27%;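 note: cells stimulated with galanin 1-16 at roughly its EC80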
GALR2 agonist: GALR2 receptor agonists, primary screen, cell-based; Galanin receptor type 2 (Homo sapiens), O43603; GALR2-expressing cells, agonist activation read-out; activation, % (no concentration beside the values); 140,000 tested, 0.48% active; AID 803, 2007; in the data active = activation above about 5%, passing the limit was not always enough
MRP-1 activ: H69AR viability gain despite doxorubicin, primary screen, MRP-1 activator project, H69AR cells, CellTiter-Glo; AID 799, 2007; viability rescue; 140,000 tested, 0.61% active; viability increase, % at 10 µM;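 active = viability gain under doxorubicin at or above a set limit, the compound median plus 3 SD, cut at about 4.7% in these data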;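 note: MRP-1 overexpressing cells given doxorubicin 25 µM after compound pretreatment; 18-22 h compound pretreatment then 72 h with doxorubicin before readout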
Numbers stand for hits; - = inactive; . = not tested or not shown.

SMILES | S1P2 agonist | MRP reversal | S1P2 antag | GALR2 blocker | GALR2 agonist | MRP-1 activ
CCN(CC)c1ccc(/C=C2\CCC(/C=N/NC(=O)c3ccc(=O)n(C)c3)=C2N2CCOCC2)cc1 | . | . | . | - | - | -
Cc1ccc(/C=N/NC(=O)CSCc2ccc(Cl)cc2)cc1 | - | . | - | - | - | 6.3
COc1ccc(CCNC(=O)COc2ccc(S(=O)(=O)NC(C)C)cc2Cl)cc1OC | - | . | - | - | - | -
COC(=O)Nc1cccn(Cc2c(Cl)cccc2Cl)c1=O | - | . | - | - | - | -
Cn1cnnc1SCC(=O)NN(c1ccccc1)c1ccccc1 | . | . | . | - | - | -
O=C(Oc1ccccc1)N1CCN(c2ccc(F)cc2)CC1 | - | - | - | - | - | -
CSc1nc2c(c(=O)[nH]1)C(c1ccncc1)C(C(=O)OC(C)C)=C(C)N2 (configuration not stated) | - | - | - | - | - | -
CC(=O)c1ccc(NC(=O)CCCN2C(=O)/C(=C/C(C)=C/c3ccccc3)SC2=S)cc1 | . | . | . | - | - | 6.1
CC(C)Cn1c2c(c(O)c(C(=O)Nc3ccc(F)cc3)c1=O)CCCC2 | - | - | - | - | - | 6.3
CCCc1nc(SCC(=O)N2CCC(Cc3ccccc3)CC2)c2c(=O)n(C)c(=O)n(C)c2n1 | - | - | - | - | - | -
O=C(NCCN1CCOCC1)c1csc2c1CCCC2 | - | - | - | - | - | -
Cc1ccccc1C(=O)N[C@H](C(=O)OCC(=O)c1ccc[nH]1)C(C)C | . | . | . | - | - | -
Cc1cc(N/N=C/c2ccc(O)cc2O)nc(-n2nc(C)cc2C)n1 | . | . | . | - | - | 5.3
CN(Cc1ccccc1)c1oc(COc2ccccc2F)nc1C#N | - | - | - | - | - | 7.4
O=c1[nH]c(N/N=C/c2ccccc2Br)nnc1-c1ccccc1 | . | . | . | - | - | 4.8
Cc1cc(/C=C2/SC(=S)N(c3cccc(C(F)(F)F)c3)C2=O)c(C)n1-c1cccnc1 | - | . | 82 | 35 | - | .
OCC[C@@H]1C[C@@H](O)[C@H](O)[C@]2(CCCCO2)O1 | . | . | . | - | - | -
CC(C)(C)c1ccc(-c2nnc3sc(-c4ccncc4)nn23)cc1 | - | . | - | - | - | -
Cc1nc(NC(=S)NC(=O)c2ccccc2)sc1C(=O)N(C)C | - | . | - | - | - | 7.7
Cc1cc(N/N=C/c2ccccc2Cl)nc(NCc2ccccc2)n1 | . | . | . | - | - | 7.1
O=C(Nc1cccn(Cc2c(Cl)cccc2Cl)c1=O)c1c(Cl)cccc1Cl | - | . | - | - | - | 9.2
N#C/C(=C/c1ccc(N2CCCCCC2)o1)c1cccc(F)c1 | - | - | 50 | - | - | -
COc1ccc(/C=N\NC(=O)c2cc(O)c(O)c(O)c2)cc1CN1CCN(c2ccc(F)cc2)CC1 | . | . | . | - | - | 12
Cc1nnc2sc(-c3ccncc3)nn12 | - | - | - | - | - | 17.0
CN(C)CC(C(=O)c1ccccc1)c1ccccc1 (configuration not stated) | . | - | . | 42 | - | -
SMILES | S1P2 agonist | MRP reversal | S1P2 antag | GALR2 blocker | GALR2 agonist | MRP-1 activ
O=C(NNC(=S)Nc1ccc(Cl)cc1Cl)C1CC1 | . | . | . | - | - | -
CCOC(=O)CN(Cc1sccc1C)C(=O)Nc1ccc(OC)cc1OC | . | . | . | - | - | -
COC(=O)c1cc2c(=O)n3ccccc3nc2n(C(C)C)c1=N | 19 | - | - | - | 17 | .
COc1ccc(NC(=O)c2c(Nc3ccccc3)sc(C(=O)c3ccc(F)cc3)c2N)cc1 | - | . | - | - | - | -
Cc1ccc(Nc2nc3ccccc3nc2-n2nc(C)cc2C)cc1 | 20 | - | - | - | - | -
CCOc1ccc(NC(=O)C(=O)N/N=C\c2ccc(CNS(=O)(=O)c3ccccc3)o2)cc1 | . | . | . | - | 5.7 | -
CC(C)CNS(=O)(=O)c1cc(C(=O)OCC(=O)c2ccc3c(c2)OCCO3)c(Cl)cc1Cl | . | . | . | - | - | -
COC(=O)C1=C(C)NC(C)=C(C(=O)OC)C1c1ccccc1OCc1c(C)no[n+]1[O-] | - | - | - | - | - | 9.0
Cc1ccc(-n2nnnc2SCC(=O)Nc2sccc2C#N)cc1 | . | . | . | - | - | -
O=C(Nc1nc(-c2cccs2)c(-c2cccs2)s1)C1(c2ccccc2)CC1 | . | . | . | - | - | 5.2
CC1=NN(/C(=N\c2nnc(C)s2)Nc2ccc(C(C)(C)C)cc2)[C@H](c2ccc(C)cc2)S1 | - | - | - | - | - | -
COc1ccc(OC)c(NC(=O)c2cn(C)c(=O)c3cc(OC)c(OC)cc23)c1 | 33 | - | - | - | - | -
Cc1coc2c(C)c3oc(=O)c4c(c3cc12)CCCC4 | . | - | . | . | . | .
Cc1nn(C)c(C)c1CNC(=O)c1cnn2c1NC(c1ccccc1)CC2C(F)(F)F (configuration not stated) | - | - | - | - | - | -
O=C(CSc1ccc(-c2ccc(F)cc2)nn1)N1CCN(c2ccccc2)CC1 | . | . | . | - | - | -
CC(C)CC(COCc1ccc(F)cc1)N1CCN(C(=O)c2cccc(C(F)(F)F)c2)CCC1=O (configuration not stated) | . | . | . | - | - | -
COc1cc(/C=C(\C#N)c2nc3ccc(C)cc3[nH]2)c([N+](=O)[O-])cc1OC | 18 | . | - | - | - | -
CCOc1ccc(Br)cc1S(=O)(=O)Nc1ccc(C(=O)Nc2ccc(C)cc2)cc1 | . | . | . | - | - | -
CC(NC(=O)c1ccccc1)c1nc2ccccc2n1Cc1ccccc1F (configuration not stated) | - | - | - | - | - | -
COc1cc2c(cc1OC)C(CC#N)=NC(C)(C)C2 | 18 | - | - | - | - | -
CC(C)n1c(=N)c(C(=O)NCCc2ccccc2)cc2c(=O)n3ccccc3nc21 | 94 | - | - | - | 18 | -
COc1ccc(C(=O)NCc2ccccc2)cc1Br | . | . | . | - | - | -
COc1ccccc1C1C(C(C)=O)=C(C)N=c2s/c(=C\c3cc(OC)c(OC)c(OC)c3)c(=O)n21 (configuration not stated) | 16.7 | - | - | - | - | -
CCCn1c(C)cc(C(=O)COC(=O)c2cc(S(=O)(=O)NCC(C)C)c(Cl)cc2Cl)c1C | 28.7 | - | - | - | - | -
N#C/C(=C/c1ccc(N2CCCCCC2)o1)c1ccc(F)cc1 | - | - | 80 | 37 | - | -
SMILES | S1P2 agonist | MRP reversal | S1P2 antag | GALR2 blocker | GALR2 agonist | MRP-1 activ
O=C(CNC(=O)C(c1ccccc1)c1ccccc1)OCC(=O)c1cccs1 | . | . | . | - | - | -
CCOC(=O)N1CCN(C(=O)c2cnc(Nc3ccccc3OC)c3ccccc23)CC1 | . | - | . | - | 7.0 | -
O=C(NC1CCCCCC1)C1CCC(CNS(=O)(=O)c2ccc(Br)s2)CC1 (configuration not stated) | . | . | . | - | 5.3 | -
O=[N+]([O-])c1cc(-c2nnc(Nc3ccccc3)c3ccccc23)ccc1N1CCOCC1 | . | . | . | - | - | -
CCOC(=O)N1CCN(C(=O)c2cccc(OC)c2OC)CC1 | - | - | - | - | - | -
Cc1nn(Cc2ccc(Cl)cc2)c(C)c1NC(=O)C(c1ccccc1)c1ccccc1 | . | . | . | - | - | -
